PubChem BioAssay (NCI)
The panel holds about 83,000 compounds, 20% with a hit somewhere; the sample as a whole holds those more often.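 Treatment: one concentration, 48 hours, 96-well format. Scoring: percent growth, with anything below 10 considered active.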 The source made the active and inactive calls.

System: NCI-H226 lung
Assay: NCI-60 one-dose screen, 48 h (100 = growth as untreated, 0 = no growth, -100 = all killed)
Conditions: 10 µM unless noted

SMILES | growth
Cc1cc2c([nH]1)CSc1cc(S(=O)(=O)c3ccccc3)c(=O)[nH]c1-2 | 32.6% [100 µM] (inactive)
CC1=C(Nc2ccc(N3CCN(C)CC3)cc2)C(=O)c2cncnc2C1=O | 99% (inactive)
CCCCCCC1(C)NCCO1 (stereo not drawn) | 103% (inactive)
C#CCOc1cccc(Nc2ncnc3ccc(NC(=O)CCl)cc23)c1 | 21% (inactive)
COc1ccc(C(=O)C2C(c3ccc(OC)cc3)CN(C)C23C(=O)Nc2ccccc23)cc1 (stereo not drawn) | 88% (inactive)
CCN(CC)CCNC(=O)c1cn2ncnc(Oc3ccc(NC(=O)Nc4ccc(Cl)c(C(F)(F)F)c4)c(F)c3)c2c1C | 73.9% (inactive)
CC(=O)OCc1nc(C#N)c(N(C)C)o1 | 97.3% (inactive)
CN[C@]12CC3(C=CC(=O)C=C3)O[C@@]1(Cc1ccc(OC)cc1)N(C)C(=O)N2 | 22.2% (inactive)
C=C(CNCCc1ccc(O)cc1)[C@@H]1CC[C@]2(CO)CC[C@]3(C)[C@H](CC[C@@H]4[C@@]5(C)CCC(NCCO)C(C)(C)[C@@H]5CC[C@]43C)[C@@H]12 (stereo partly drawn) | 81.5% (inactive)
O=C1/C(=C\c2cn(-c3ccccc3)nc2-c2ccc(-c3cccs3)cc2)CCc2ccccc21 | 74.4% (inactive)
Cc1ccc(-c2nn(-c3ccccc3)cc2C=C2C(=O)ON=C2C(C)C)cc1 | 95.3% (inactive)
CC/C(=C(/c1ccc(Cl)cc1)c1ccc(OCCN2CCCC2)cc1)c1ccc(OC)cc1 | 89% (inactive)
Cc1c(-c2nc3ccc(F)cc3c(=O)[nH]2)c2ccccc2n1C | 61.1% (inactive)
COC1=CC(c2ccc[nH]2)=N/C1=C\c1[nH]c(C)c(C(=O)OCc2ccccc2)c1C | -25.2% (active)
COc1ccc(C/C(C)=C(/c2ccc(OCCN3CCCCC3)cc2)c2ccc(OC(=O)NCc3ccccc3)cc2)cc1 | -70% (active)
CC(C)N1CN2C(=S)NC3C2N(C1)C(=S)N3C (stereo not drawn) | 100% (inactive)
CCCCN[C@H]1CC[C@@]2(C)[C@@H](CC[C@@]3(C)[C@H]2[C@H](O)C[C@H]2/C(=C(\CCC=C(C)C)C(=O)OC)[C@@H](OC(C)=O)C[C@@]23C)[C@@H]1C | 98% (inactive)
O=[N+]([O-])c1ccc(-c2nc(N3CCOCC3)c3c4c(sc3n2)CCCC4)cc1 | 85% (inactive)
COc1cc(N2C(=O)[C@H](O)C2c2ccc(SC)cc2)cc(OC)c1OC (stereo partly drawn) | 68.6% (inactive)
C#Cc1ccc(NC(=O)c2ccc(/C=C/C(=O)c3nccn3C)cc2)cc1 | -35.3% (active)
Cc1nnc(NC(=O)c2nc(S(=O)(=O)Cc3ccc(F)cc3)ncc2Cl)s1 | 98.7% (inactive)
Cc1ccccc1/C=C1\CN(C(=O)OC(C)(C)C)C/C(=C\c2ccccc2C)C1=O | 42.2% (inactive)
C[C@]12C=CC(=O)C=C1CCC1C2[C@@H](O)C[C@@]2(C)C1CC[C@]2(O)C(=O)COC(=O)CCC(=O)O (stereo partly drawn) | 84.6% (inactive)
O=C(Cn1c2c(c3ccccc31)CCCC2)Nc1ccc(-c2nc3ccccc3s2)cc1 | 106% (inactive)
Cc1cc(Cl)ccc1Nc1nc(C(F)(F)F)ccc1C(=O)N/N=C/c1ccc([N+](=O)[O-])cc1 | 6.08% (active)
O=C(Nn1c2c(sc1=NCc1ccccc1)C(=O)c1ccccc1C2=O)c1cc2ccc1CCc1ccc(cc1)CC2 | 66.3% (inactive)
CC(C)c1ccc(COCc2cc(CN3CCCC3)c(O)c3ncccc23)cc1 | -6.04% (active)
Cn1cccc1C(=O)C1C(c2cccc([N+](=O)[O-])c2)C2C3CCCCC3CN2C12C(=O)Nc1ccc(Cl)cc12 (stereo not drawn) | 41.5% (inactive)

System: NCI-H322M lung
Assay: as above
Conditions: 10 µM unless noted

SMILES | growth
COc1cc(C(=O)n2nc(N3CCN(C)CC3)c3cc(N)ccc32)cc(OC)c1OC | 58.6% (inactive)
O=C1N[C@@H]2NC(=[N+]3CCOCC3)N[C@@H]2N1 | 96.3% (inactive)
N#Cc1c(N)nnn1Cc1cc(=O)oc2c1ccc1ccccc12 | 102% (inactive)
COc1cc(OC)cc(C2=C3CC[C@@H]4[C@H](CC[C@]5(C)C(=O)CC[C@@H]45)C3=CC3C(O)c4cccnc4N4C(=O)COC234)c1 (stereo partly drawn) | 114% (inactive)
C=C(C)[C@@H]1CC[C@]2(C(=O)N3CCN(C)CC3)CC[C@]3(C)[C@H](CC[C@@H]4[C@@]5(C)CC(=C/c6ccncc6)/C(=N/O)C(C)(C)[C@@H]5CC[C@]43C)[C@@H]12 | 75.1% (inactive)
CN1CCN(Cc2ccc3c(NNC(=O)c4ccccc4)nc4cc(F)ccc4n23)CC1 | 28.2% (inactive)
CCOC(=O)c1c2c(n3ccc(C)cc13)C(=O)c1ccccc1C2=O | 77% (inactive)
CCCC(=O)NC(c1ccc2c(c1)OCO2)c1ccc2cccnc2c1O (stereo not drawn) | 25.9% (inactive)
Cc1nc2sc(C(=O)Nc3ccccc3)c(N)c2cc1C(=O)c1ccccc1 | 39.4% (inactive)
COC(=O)c1ccc2c(c1)C(=O)c1c-2n(CCCN)c(=O)c2cc([N+](=O)[O-])ccc12 | -84.3% (active)
CO[C@]12C=C/C(=C(/C(=O)OCc3cccnc3)C(=O)CCCCCCCC[C@@]3(OC)C=C/C(=C(/C(=O)OCc4cccnc4)C(=O)CCCCCCCC1)O3)O2 | 18.3% (inactive)
Brc1c2c(c(Br)c3ccccc13)CCCC2 | 99.6% (inactive)
Cc1cc2c([nH]1)CSc1cc(S(=O)(=O)c3ccccc3)c(=O)[nH]c1-2 | 47.1% [100 µM] (inactive)
CC1=C(Nc2ccc(N3CCN(C)CC3)cc2)C(=O)c2cncnc2C1=O | 101% (inactive)
CCCCCCC1(C)NCCO1 (stereo not drawn) | 87.3% (inactive)
C#CCOc1cccc(Nc2ncnc3ccc(NC(=O)CCl)cc23)c1 | -18.8% (active)
COc1ccc(C(=O)C2C(c3ccc(OC)cc3)CN(C)C23C(=O)Nc2ccccc23)cc1 (stereo not drawn) | 103% (inactive)
CCN(CC)CCNC(=O)c1cn2ncnc(Oc3ccc(NC(=O)Nc4ccc(Cl)c(C(F)(F)F)c4)c(F)c3)c2c1C | 34.4% (inactive)
CC(=O)OCc1nc(C#N)c(N(C)C)o1 | 99.8% (inactive)
CN[C@]12CC3(C=CC(=O)C=C3)O[C@@]1(Cc1ccc(OC)cc1)N(C)C(=O)N2 | 49.7% (inactive)

SMILES | growth
C=C(CNCCc1ccc(O)cc1)[C@@H]1CC[C@]2(CO)CC[C@]3(C)[C@H](CC[C@@H]4[C@@]5(C)CCC(NCCO)C(C)(C)[C@@H]5CC[C@]43C)[C@@H]12 (stereo partly drawn) | -24.5% (active)
O=C1/C(=C\c2cn(-c3ccccc3)nc2-c2ccc(-c3cccs3)cc2)CCc2ccccc21 | 98.5% (inactive)
Cc1ccc(-c2nn(-c3ccccc3)cc2C=C2C(=O)ON=C2C(C)C)cc1 | 91.2% (inactive)
CC/C(=C(/c1ccc(Cl)cc1)c1ccc(OCCN2CCCC2)cc1)c1ccc(OC)cc1 | 79.7% (inactive)
Cc1c(-c2nc3ccc(F)cc3c(=O)[nH]2)c2ccccc2n1C | 78.5% (inactive)
COC1=CC(c2ccc[nH]2)=N/C1=C\c1[nH]c(C)c(C(=O)OCc2ccccc2)c1C | -11% (active)
COc1ccc(C/C(C)=C(/c2ccc(OCCN3CCCCC3)cc2)c2ccc(OC(=O)NCc3ccccc3)cc2)cc1 | -81.7% (active)
CC(C)N1CN2C(=S)NC3C2N(C1)C(=S)N3C (stereo not drawn) | 104% (inactive)
CCCCN[C@H]1CC[C@@]2(C)[C@@H](CC[C@@]3(C)[C@H]2[C@H](O)C[C@H]2/C(=C(\CCC=C(C)C)C(=O)OC)[C@@H](OC(C)=O)C[C@@]23C)[C@@H]1C | 97.2% (inactive)
O=[N+]([O-])c1ccc(-c2nc(N3CCOCC3)c3c4c(sc3n2)CCCC4)cc1 | 96.3% (inactive)
COc1cc(N2C(=O)[C@H](O)C2c2ccc(SC)cc2)cc(OC)c1OC (stereo partly drawn) | 37.1% (inactive)
C#Cc1ccc(NC(=O)c2ccc(/C=C/C(=O)c3nccn3C)cc2)cc1 | -95.4% (active)
Cc1nnc(NC(=O)c2nc(S(=O)(=O)Cc3ccc(F)cc3)ncc2Cl)s1 | 93.8% (inactive)
Cc1ccccc1/C=C1\CN(C(=O)OC(C)(C)C)C/C(=C\c2ccccc2C)C1=O | 80.9% (inactive)
C[C@]12C=CC(=O)C=C1CCC1C2[C@@H](O)C[C@@]2(C)C1CC[C@]2(O)C(=O)COC(=O)CCC(=O)O (stereo partly drawn) | 106% (inactive)
O=C(Cn1c2c(c3ccccc31)CCCC2)Nc1ccc(-c2nc3ccccc3s2)cc1 | 101% (inactive)
Cc1cc(Cl)ccc1Nc1nc(C(F)(F)F)ccc1C(=O)N/N=C/c1ccc([N+](=O)[O-])cc1 | -18.6% (active)
O=C(Nn1c2c(sc1=NCc1ccccc1)C(=O)c1ccccc1C2=O)c1cc2ccc1CCc1ccc(cc1)CC2 | 106% (inactive)
CC(C)c1ccc(COCc2cc(CN3CCCC3)c(O)c3ncccc23)cc1 | 12.2% (inactive)
Cn1cccc1C(=O)C1C(c2cccc([N+](=O)[O-])c2)C2C3CCCCC3CN2C12C(=O)Nc1ccc(Cl)cc12 (stereo not drawn) | 75.6% (inactive)
